Data on 8 compounds can be found in PubChem BioAssay (NCI).

About 79,000 compounds went through this panel and 15% of them were active in at least one assay; those are over-represented in the sample as a whole. Unmarked numbers belong to inactive results. Calls of active or inactive are those of the source. No stated cut-off is given here; in the data, active means growth inhibition above about 70%; inactive means the rest.

This assay in a line: NCI Yeast Anticancer Drug Screen. Data for the mgt1 strain (AID 153). The following applies: S. cerevisiae mgt1 mutant growth inhibition, active compounds read high. How it is done: Growth inhibition of yeast strains with defined genetic alterations is measured as a screen for potential anti-cancer activity. Selected strains with alterations in DNA damage repair or cell cycle control were exposed to compounds and growth inhibition was measured relative to vehicle treated controls. The strain used in this assay is mgt1

Consider `c1ccc2cc(OCC3CO3)c(OCC3CO3)cc2c1` (stereo not given), for which the growth inhibition was -43% (at 1.2 µM); -25% (at 3.7 µM); -4% (at 11.0 µM); -21% (at 33.0 µM); 11% (at 100.0 µM).
The like results for `CC1(C)CC(=O)C(C(CC(c2ccccc2)c2cc3c(cc2O)OCO3)C2=C(O)CC(C)(C)CC2=O)=C(O)C1` (stereo not given) were, in that order, -2%, 1%, 48%, 86% (active) and 88% (active).
For `N=c1oc2ccccc2cc1-c1nc2ccccc2[nH]1`, the growth inhibition (at 1.2 µM) was 13%; the growth inhibition (at 3.7 µM) was 11%; the growth inhibition (at 11.0 µM) was 24%; the growth inhibition (at 33.0 µM) is 43%; the growth inhibition (at 100.0 µM) was 79% (active).
The like results for `O=c1[nH]c(=O)n(CCCO)cc1F` were, in that order, -13%, -31%, -24%, -33% and -18%.
The like results for `O=C(c1c(F)c(F)c(F)c(F)c1F)c1c(F)c(F)c(F)c(F)c1F` were, in that order, 24%, 59%, 98% (active), 99% (active) and 99% (active).
In the same order, the values of `O=C(Cc1ccccc1)c1ccc(O)cc1` are -45%, -56%, -38%, 51% and 82% (active).
`c1ccc(N/N=C2\CC(c3ccccc3)Oc3ccccc32)cc1` (stereo not given): the growth inhibition is, setting by setting: (at 1.2 µM) -3%; (at 3.7 µM) -1%; (at 11.0 µM) 6%; (at 33.0 µM) 11%; (at 100.0 µM) 22%.
In the case of `COc1ccc(/C(=N/O)c2ccccc2C2=Nc3ccccc3C(NCc3ccccc3)O2)cc1C` (stereo not given), the growth inhibition is -2% (at 1.2 µM); -3% (at 3.7 µM); -1% (at 11.0 µM); 31% (at 33.0 µM); 97% (active) (at 100.0 µM).
